IP6K1 inh = Primary qHTS assay for small molecule inhibitors of Inositol hexaphosphate kinase 1 (IP6K1); activity change, % (series mostly up to about 58 µM); AID 1645851, 2021; IP6K1 kinase, ADP-Glo luminescence, 2 h; hits give low values; actives 0.81% (n = 140,000); in the data active = activity change below about -25%
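ADP-Glo luminescence measures ADP made by human IP6K1 during a 2 h RT reaction with ATP/IP6 (mix at 1.3 mM/130 uM); top library doses 57.5 and 19.1 uM final.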
SNCA expr inh = Primary qHTS assay for inhibitors of alpha-synuclein gene (SNCA) expression. actives 0.17% (n = 140,000). Potency, µM (doses to about 57.2 µM), hits mostly inhibitors. HEK-293 SNCA-luciferase knock-in, luminescence, 24 h. AID 1671194, 2021; note: nearly all actives have a fitted effect of over 45% in size
KDM5B inh = Primary screen for KDM5B Histone Demethylases FDH-coupled qHTS; KDM5B demethylase, FDH-coupled NADH fluorescence (FDH is formaldehyde dehydrogenase); AID 1347165, 2019; actives 2.6% (n = 220,000); Lysine-specific demethylase 5B (Homo sapiens), Q9UGL1; Potency, µM (doses to about 57.7 µM), hits mostly inhibitors; note: nearly all actives have a fitted effect of over 70% in size
Target sequence (Q9UGL1 whole entry, looked up): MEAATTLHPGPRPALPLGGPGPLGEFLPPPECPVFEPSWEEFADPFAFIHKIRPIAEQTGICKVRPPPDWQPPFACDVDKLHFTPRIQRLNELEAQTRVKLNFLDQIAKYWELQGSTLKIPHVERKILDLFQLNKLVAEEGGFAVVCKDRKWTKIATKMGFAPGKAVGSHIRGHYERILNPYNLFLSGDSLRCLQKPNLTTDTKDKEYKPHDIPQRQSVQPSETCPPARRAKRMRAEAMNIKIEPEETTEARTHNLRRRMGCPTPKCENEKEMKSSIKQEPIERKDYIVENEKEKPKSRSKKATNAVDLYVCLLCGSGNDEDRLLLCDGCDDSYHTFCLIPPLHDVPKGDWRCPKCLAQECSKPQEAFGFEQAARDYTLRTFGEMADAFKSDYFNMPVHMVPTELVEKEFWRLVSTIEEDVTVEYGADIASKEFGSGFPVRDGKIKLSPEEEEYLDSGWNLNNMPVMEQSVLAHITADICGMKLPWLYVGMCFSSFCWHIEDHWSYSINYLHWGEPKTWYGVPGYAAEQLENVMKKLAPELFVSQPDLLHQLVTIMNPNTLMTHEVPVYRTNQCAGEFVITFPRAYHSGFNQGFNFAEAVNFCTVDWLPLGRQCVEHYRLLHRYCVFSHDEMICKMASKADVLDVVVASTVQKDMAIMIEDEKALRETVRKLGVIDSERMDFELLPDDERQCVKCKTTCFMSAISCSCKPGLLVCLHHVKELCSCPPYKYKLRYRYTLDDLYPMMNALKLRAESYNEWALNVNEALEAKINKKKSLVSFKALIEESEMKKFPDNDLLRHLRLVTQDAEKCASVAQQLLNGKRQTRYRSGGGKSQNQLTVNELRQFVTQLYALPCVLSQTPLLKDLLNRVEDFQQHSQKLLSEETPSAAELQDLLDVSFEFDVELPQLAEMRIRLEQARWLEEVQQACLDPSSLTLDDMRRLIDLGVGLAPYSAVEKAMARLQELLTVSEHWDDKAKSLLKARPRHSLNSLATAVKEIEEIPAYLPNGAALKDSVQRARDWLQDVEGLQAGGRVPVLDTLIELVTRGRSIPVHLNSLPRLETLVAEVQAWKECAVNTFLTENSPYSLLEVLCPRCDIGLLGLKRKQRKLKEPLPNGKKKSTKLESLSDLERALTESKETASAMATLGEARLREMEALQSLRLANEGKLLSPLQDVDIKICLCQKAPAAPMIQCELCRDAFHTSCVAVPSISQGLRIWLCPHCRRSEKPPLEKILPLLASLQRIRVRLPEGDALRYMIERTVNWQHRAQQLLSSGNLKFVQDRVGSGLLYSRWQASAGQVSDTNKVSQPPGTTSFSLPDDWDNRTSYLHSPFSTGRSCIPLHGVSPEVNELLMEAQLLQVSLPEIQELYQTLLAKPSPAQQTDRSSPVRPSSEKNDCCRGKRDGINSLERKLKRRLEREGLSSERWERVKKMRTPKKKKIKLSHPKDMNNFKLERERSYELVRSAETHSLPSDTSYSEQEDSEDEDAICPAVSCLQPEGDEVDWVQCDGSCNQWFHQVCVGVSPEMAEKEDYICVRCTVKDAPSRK
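Compound dilutions met 200 nM (final) KDM5BΔAP for 10 min at room temperature before substrate addition. The substrate mix held 12.5 µM H3K4me3 with cofactors 25 µM α-ketoglutarate and 50 µM Fe²⁺. NADH signal gain over 30 min defined activity.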
HEK293 viab = GF-AFC viability counterscreen for inhibitors of alpha-synuclein gene (SNCA) expression; actives 0.12% (n = 150,000); Potency, µM (highest dose often 57.1 µM), hits mostly cytotoxic; HEK-293-SNCA-luc viability, GF-AFC fluorescence, 24 h; note: nearly all actives have a fitted effect of over 30% in size
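Cytotoxicity counterscreen: after 24 h compound treatment of genome-edited SNCA-luciferase HEK-293 cells, live-cell protease substrate GF-AFC read by fluorescence after 30 min; activity scaled between DMSO (0%) and medium-only (-100%), curves Hill-fitted.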
IP6K1 inh cnf = Confirmatory qHTS assay for small molecule inhibitors of Inositol hexaphosphate kinase 1 (IP6K1); Potency, µM (doses to about 49 µM), hits mostly inhibitors; shares compounds with IP6K1 inh; actives 13% (n = 1,200); recombinant IP6K1 kinase, ADP-Glo luminescence, 2 h; note: nearly all actives have a fitted effect of over 65% in size
Large screens that a line does not name were inactive (follow-up assays come after a bar, where shown); ! = not active in a repeat. Only some compounds are listed: those with a hit (about 2.9% of all), similar ones and a draw of the others. Unless noted, calls come from the whole dose curve; as a rule, active = well fitted curve in the direction sought with a large enough effect; inconclusive = small, poorly fitted or top-dose-only effect, or another doubt; inactive = no such curve, though single readings can be large; an effect the other way counts as inactive or inconclusive.

COc1ccc(F)cc1-c1cccc(C(=O)NCCNC(=O)c2ccc(F)cc2)c1	none (no result: KDM5B inh)
Cc1noc(C)c1Cc1ccc(C(=O)N2CCC3(CC2)CC(Cc2ccc(F)cc2)CCO3)o1 (centres undefined)	none (no result: KDM5B inh)
Cc1ccc(C(=O)NCc2c(C)ncc3c2CCNC3)cc1Cl	none
CNC(=O)c1cc(-c2ccc(C)cc2)cc2c1OCCN2Cc1cccnc1	IP6K1 inh -29, KDM5B inh inconclusive | IP6K1 inh cnf inconclusive
Cc1ccc(-c2ccc3nnc(CNC(=O)Cc4cccs4)n3n2)cc1C	KDM5B inh inconclusive | IP6K1 inh cnf inactive
Oc1ccc(-n2nnnc2SCc2ncc(-c3ccccc3)o2)cc1	none (no result: IP6K1 inh, SNCA expr inh, HEK293 viab)
C=Cc1cc(O)cc2nc(-c3ccc(O)c(F)c3)oc12	IP6K1 inh -28 (no result: SNCA expr inh, KDM5B inh) | IP6K1 inh cnf inconclusive
COc1ccc(-n2cc(-c3ccccc3)c3c(NC4CCCCC4)ncnc32)cc1	IP6K1 inh -25, KDM5B inh inconclusive | IP6K1 inh cnf inconclusive
O=Cc1cccc(-c2cccc(C(F)(F)F)c2)c1	IP6K1 inh -36 | IP6K1 inh cnf inconclusive
O=C1Cc2c(-c3ccc(F)cc3F)n[nH]c2CN1CCc1ccncc1	none
CCCCCCCCCCCCCCCCC(C(=O)O)C(O)(CC(=O)O)C(=O)O (centres undefined)	IP6K1 inh -78 (no result: KDM5B inh) | IP6K1 inh cnf 23µM
O=C(NCc1cccs1)c1ccc2nnc(Cc3ccco3)n2c1	IP6K1 inh -32! (no result: KDM5B inh) | IP6K1 inh cnf inconclusive
CCc1cc2c(cc1C1(C)OCCC(C)O1)C(C)(C)CCC2(C)C (centres undefined)	none (no result: IP6K1 inh, SNCA expr inh, HEK293 viab)
CCOC(=O)c1ccc(NC(=O)Cc2ccc(-n3c(CC)nc4cccnc43)cc2)cc1	IP6K1 inh -45, HEK293 viab inconclusive | IP6K1 inh cnf inconclusive
CC(C)S(=O)(=O)NCC1Cn2cccc2CN1Cc1ccccc1 (centres undefined)	KDM5B inh inconclusive
CCNC(=O)[C@@H]1C[C@H](NC(=O)c2ccccc2)CN1Cc1scnc1C	KDM5B inh inconclusive
CN[C@H](CC(C)C)C(=O)N[C@H]1C(=O)N[C@@H](CC(N)=O)C(=O)N[C@H]2C(=O)N[C@H]3C(=O)N[C@H](C(=O)N[C@H](C(=O)O)c4cc(O)cc(O)c4-c4cc3ccc4O)[C@H](O[C@H]3C[C@](C)(N)[C@@H](O)[C@H](C)O3)c3ccc(c(Cl)c3)Oc3cc2cc(c3O[C@@H]2O[C@H](CO)[C@@H](O)[C@H](O)[C@H]2O[C@H]2C[C@](C)(NCc3ccc(-c4ccc(Cl)cc4)cc3)[C@@H](O)[C@H](C)O2)Oc2ccc(cc2Cl)[C@H]1O	IP6K1 inh -32 (no result: SNCA expr inh, KDM5B inh) | IP6K1 inh cnf inconclusive
Cn1ccc(CN2CC(Oc3ccc(F)c(F)c3)C2)c1	KDM5B inh inconclusive
COc1cc([C@H]2Oc3cc([C@H]4Oc5cc(O)cc(O)c5C(=O)[C@@H]4O)ccc3O[C@@H]2CO)ccc1O	IP6K1 inh -79 (no result: KDM5B inh) | IP6K1 inh cnf 7.3µM
CSc1ccc(CCNC(=O)Cn2nc(C)n3c(cc4sccc43)c2=O)cc1	IP6K1 inh -80.1 | IP6K1 inh cnf inactive
CC(C)Oc1ccc2c(NC(=O)CN3CCCC3=O)nn(Cc3ccccc3)c2c1	IP6K1 inh -33 | IP6K1 inh cnf inactive
CCN1C(=O)C2(CCN(C(=O)C3CC3)CC2)c2ccccc21	none
O=C1CCN(C(=O)[C@@H]2CCCN2C(=O)C2CCCCC2)CCCCCCN1	none
CN1CCN(c2cccc(Nc3nc4c(-c5ccc(S(C)(=O)=O)cc5)cccn4n3)c2)CC1	none (no result: KDM5B inh) | IP6K1 inh cnf inactive
O=C1Nc2nc(-c3c(O)cccc3OCC3CC3)cc([C@@H]3CCCNC3)c2CO1	HEK293 viab inconclusive (no result: SNCA expr inh, KDM5B inh) | IP6K1 inh cnf inactive
Cc1ccc([C@@H]2CN(C(=O)CN3CCOC3=O)C[C@H]2NC(=O)C2CC2)cc1	none
Cn1nnnc1Sc1ncnc2scc(Br)c12	none (no result: IP6K1 inh, SNCA expr inh, KDM5B inh, HEK293 viab) | IP6K1 inh cnf inactive
O=C(Nc1ncc([N+](=O)[O-])s1)c1ccccc1O	IP6K1 inh -31, HEK293 viab inconclusive (no result: SNCA expr inh, KDM5B inh) | IP6K1 inh cnf inconclusive
CCC(C(=O)NCc1ccccc1Cl)n1c(=O)c2cccn2c2ccccc21 (centres undefined)	none
O=C(Nn1cnnc1)c1ccc(Cl)c([N+](=O)[O-])c1	none (no result: IP6K1 inh, SNCA expr inh, HEK293 viab)
CCCCCn1c(Br)nc2c1c(=O)n(C)c(=O)n2C	none (no result: IP6K1 inh, SNCA expr inh, HEK293 viab)
CCSc1ncc(Cl)c(C(=O)Nc2nc3ccc(Cl)cc3s2)n1	none
c1ccc(C2=Nn3c(nnc3-c3ccncc3)SC2)cc1	none (no result: IP6K1 inh, SNCA expr inh, KDM5B inh, HEK293 viab) | IP6K1 inh cnf inactive
COc1ccc(NC(=O)C2CCC(CNS(=O)(=O)c3csc(C(N)=O)c3)CC2)cc1 (centres undefined)	IP6K1 inh -39 | IP6K1 inh cnf inconclusive
Cc1cc(C)cc(NS(=O)(=O)c2ccc3[nH]cc(C(=O)N(C)Cc4ccccc4)c(=O)c3c2)c1	IP6K1 inh -26, SNCA expr inh inconclusive, KDM5B inh inconclusive | IP6K1 inh cnf inactive
COc1ccc(C(=O)Nc2ccc3[nH]ccc3c2)cc1	none (no result: IP6K1 inh, SNCA expr inh, HEK293 viab)
Cc1cccc2sc(N(CCN(C)C)C(=O)c3ccc4c(c3)OCCO4)nc12	IP6K1 inh -35, KDM5B inh inconclusive | IP6K1 inh cnf inactive
CCOc1ccc(CNC(=O)C2CCN(S(=O)(=O)c3cn(C)cn3)CC2)cc1	IP6K1 inh -26 | IP6K1 inh cnf inactive
COCCCNc1nc(NCc2ccc(C)cc2)c2cnn(C)c2n1	IP6K1 inh -36, KDM5B inh inconclusive | IP6K1 inh cnf inactive
O=C(O)c1cccc(CN2C(=O)/C(=C(\c3ccccc3)c3ccc(Cl)cc3)c3ccccc32)c1	IP6K1 inh -26 (no result: SNCA expr inh, KDM5B inh) | IP6K1 inh cnf 21µM
CCOC(=O)N1CCN(Cc2nc3cc(NC(=O)c4ccccc4Cl)ccc3n2C(C)C)CC1	IP6K1 inh -25, KDM5B inh inconclusive | IP6K1 inh cnf inactive
Cc1ccc(O)c(N=Nc2ccccc2)n1	SNCA expr inh inconclusive (no result: IP6K1 inh, KDM5B inh) | IP6K1 inh cnf 7.31µM
COc1ccc(C(=O)N2Cc3ccccc3C(O)C2)c(OC)n1 (centres undefined)	none
CC(C)CNc1ccc2nncn2n1	KDM5B inh inconclusive
COc1ccc(S(=O)(=O)c2c(C(=O)c3ccc(C)c(C)c3)cnc3ccc(F)cc23)cc1	SNCA expr inh inconclusive
CCCC(=O)Nc1ccc2c(c1)nc(CN1CCN(C(=O)OCC)CC1)n2C(C)C	IP6K1 inh -28, SNCA expr inh inconclusive | IP6K1 inh cnf inactive
C[C@@H]1O[C@@H](OC[C@H]2O[C@@H](OC(CCCCc3ccc(O)cc3)CCc3ccc(O)cc3)[C@H](O)[C@@H](O)[C@@H]2O)[C@H](O)[C@H](O)[C@H]1O (some centres undefined)	none (no result: SNCA expr inh, KDM5B inh)
CN(C)CCNC(=O)c1ccnc(-c2nnc3ccc(Nc4ccccc4)nn23)c1	none
CCc1ccccc1N(CC)C(=O)c1cc2c(s1)-c1ccccc1SC2	IP6K1 inh -26, KDM5B inh inconclusive | IP6K1 inh cnf inactive
Cc1c(C(=O)N(Cc2ccccc2F)C2CCS(=O)(=O)C2)oc2ccccc12 (centres undefined)	IP6K1 inh -61 | IP6K1 inh cnf inactive
Cc1ccc(-n2cnnn2)cc1NC(=O)c1cc(Cl)ccn1	none (no result: IP6K1 inh, SNCA expr inh, HEK293 viab)
Cc1ccc(C)c(OCCSc2nc3ccccc3n2CC(=O)N2CCOCC2)c1	SNCA expr inh inconclusive, HEK293 viab inconclusive
COc1cc(CN2CCN(S(=O)(=O)c3ccc(F)cc3)CC2)cc(OC)c1OC	IP6K1 inh -34, KDM5B inh inconclusive | IP6K1 inh cnf inactive
CO/N=C(\C(=O)N[C@@H]1C(=O)N2C(C(=O)O)=C(CSc3nc(=O)c(O)nn3C)CS[C@H]12)c1csc(N)n1	IP6K1 inh -79 (no result: KDM5B inh) | IP6K1 inh cnf inconclusive
CCc1nnc(NC(=O)c2nc(S(C)(=O)=O)ncc2Cl)s1	IP6K1 inh -35, SNCA expr inh inconclusive, KDM5B inh inconclusive, HEK293 viab inconclusive | IP6K1 inh cnf inactive

Screens from PubChem.
